In PubChem BioAssay (NCATS):
Values joined by “and” are separate entries in the source; they are usually repeats but may differ in a detail not shown here. Identical values can stand only once. Inconclusive results are not listed. Active and inactive are the calls of the source. Unless noted, the call rests on the fitted dose curve; in most records, active means well fitted curve in the direction sought with a large enough effect; inconclusive means small, poorly fitted or top-dose-only effect, or another doubt; inactive means no such curve, though single readings can be large; an effect the other way counts as inactive or inconclusive.

Experiments:
[1] = target: Cytochrome P450 2C9 (Homo sapiens) (UniProt P11712); experiment: Cytochrome P450 family 2 subfamily C member 9 (CYP2C9) small molecule antagonists: luciferase biochemical (cell-free) qHTS assay (AID 1645842; active means well fitted curve in the direction sought with a large enough effect in the repeat runs; an effect the other way counts as inactive or inconclusive; further: nearly all actives have a fitted effect of over 55% in size; further: potency means the concentration at half of the fitted maximal effect; on activity change, negative = inhibition: on the % scale 0 is the no-effect control and ±100 the full control effect)
Sequence of Cytochrome P450 2C9 (Homo sapiens) (P11712 whole entry, looked up): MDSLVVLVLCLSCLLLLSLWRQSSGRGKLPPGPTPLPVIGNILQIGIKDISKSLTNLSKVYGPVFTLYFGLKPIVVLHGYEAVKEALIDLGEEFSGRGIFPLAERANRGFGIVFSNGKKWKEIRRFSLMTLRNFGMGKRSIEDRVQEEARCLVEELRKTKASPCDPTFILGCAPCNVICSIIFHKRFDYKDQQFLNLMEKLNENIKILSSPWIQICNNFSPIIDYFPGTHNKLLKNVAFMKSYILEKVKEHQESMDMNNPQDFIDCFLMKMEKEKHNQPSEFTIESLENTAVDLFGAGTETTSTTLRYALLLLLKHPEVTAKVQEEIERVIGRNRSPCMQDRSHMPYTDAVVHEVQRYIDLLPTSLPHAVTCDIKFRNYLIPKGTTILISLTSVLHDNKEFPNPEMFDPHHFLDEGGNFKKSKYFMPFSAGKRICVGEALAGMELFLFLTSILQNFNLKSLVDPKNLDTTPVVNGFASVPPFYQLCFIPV
Summary of the method: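 Luminescence, after 20 min with luciferin detection reagent, reflected CYP2C9 turnover during a 1 h NADPH-driven reaction at 37C. Enzyme-substrate mix contained 0.4% bovine serum albumin and was preincubated with compound 10 min at room temperature.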

[2] = Primary qHTS for inhibitors of nuclear receptor binding SET domain protein 2 (NSD2) in an isogenic RCH-ACV NSD2 p.E1099K mutant (9B) (AID 1645876); further: nearly all actives have a fitted effect of over 70% in size; further: potency means the concentration at half of the fitted maximal effect
[3] = Primary qHTS for inhibitors of nuclear receptor binding SET domain protein 2 (NSD2) in an RCH-ACV wild type WT cells (2C) (AID 1645877); further: nearly all actives have a fitted effect of over 70% in size; further: potency means the concentration at half of the fitted maximal effect
[4] = NCATS anti-infectives library activity on HEK293 viability as a counter-qHTS vs the C. elegans viability qHTS (AID 1745854);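 further: HEK293 cells exposed to compounds for 24 hr before the viability read; on the % scale 0 is the no-effect control and ±100 the full control effect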
Summary of the method: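 Cytotoxicity in human HEK293 cells is measured by ATP-dependent CellTiter-Glo luminescence following a 24 hr incubation with titrated library compounds at 37C. Top final concentration is 41.7 uM.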

[5] = target: Catechol O-methyltransferase (Homo sapiens) (UniProt P21964); experiment: Confirmatory Screen for Target Class Profiling of Small Molecule Inhibitors of Methyltransferases (AID 1745852; calls by dose curve; further: potency means the concentration at half of the fitted maximal effect; on activity change, negative = inhibition: on the % scale 0 is the no-effect control and ±100 the full control effect); conditions: MTase-Glo luminescence, SAH detection, recombinant enzyme; measured here: COMT max response; stronger effect = lower value
Sequence of Catechol O-methyltransferase (Homo sapiens) (P21964 whole entry, looked up): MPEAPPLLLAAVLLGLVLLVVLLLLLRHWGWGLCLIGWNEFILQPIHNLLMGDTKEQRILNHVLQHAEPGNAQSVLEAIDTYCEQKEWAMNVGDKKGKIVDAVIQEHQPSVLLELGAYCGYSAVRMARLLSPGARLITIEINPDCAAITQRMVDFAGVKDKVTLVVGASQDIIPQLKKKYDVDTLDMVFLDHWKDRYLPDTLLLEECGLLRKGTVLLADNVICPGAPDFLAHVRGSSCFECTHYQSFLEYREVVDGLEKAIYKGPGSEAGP

[6] = target: Guanidinoacetate N-methyltransferase (Homo sapiens) (UniProt Q14353); experiment: as above; conditions: activity change, negative = inhibition: at 57.3 µM (top of the series) unless noted
[7] = target: Nicotinamide N-methyltransferase (Homo sapiens) (UniProt P40261); experiment: as above; conditions: MTase-Glo luminescence, SAH detection, recombinant enzyme; measured here: NNMT max response; stronger effect = lower value
Sequence of Nicotinamide N-methyltransferase (Homo sapiens) (P40261 whole entry, looked up): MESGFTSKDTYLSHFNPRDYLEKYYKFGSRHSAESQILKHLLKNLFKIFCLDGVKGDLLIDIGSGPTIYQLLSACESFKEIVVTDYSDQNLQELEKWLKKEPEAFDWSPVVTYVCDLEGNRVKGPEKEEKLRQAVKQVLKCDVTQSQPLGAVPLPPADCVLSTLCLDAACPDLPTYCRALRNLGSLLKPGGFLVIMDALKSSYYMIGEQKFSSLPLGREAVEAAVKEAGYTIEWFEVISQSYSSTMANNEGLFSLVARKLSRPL

[8] = target: Phenylethanolamine N-methyltransferase (Homo sapiens) (UniProt P11086); experiment: as above; conditions: MTase-Glo luminescence, SAH detection, recombinant enzyme; measured here: PNMT max response; stronger effect = lower value
Sequence of Phenylethanolamine N-methyltransferase (Homo sapiens) (P11086 whole entry, looked up): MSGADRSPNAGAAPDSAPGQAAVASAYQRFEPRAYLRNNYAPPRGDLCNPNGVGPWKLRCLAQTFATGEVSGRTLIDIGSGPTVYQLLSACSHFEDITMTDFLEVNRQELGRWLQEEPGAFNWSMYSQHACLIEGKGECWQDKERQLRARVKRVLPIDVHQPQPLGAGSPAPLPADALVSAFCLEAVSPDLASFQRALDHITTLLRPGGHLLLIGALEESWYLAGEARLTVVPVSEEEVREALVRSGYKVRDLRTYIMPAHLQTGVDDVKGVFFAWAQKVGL

SMILES	Potency [1]	Potency [2]	Potency [3]	outcome [4]	activity [5] [%]	Potency [6]	activity [7] [%]	activity [8] [%]	activity change, negative = inhibition [6]
COc1ccc(NC(=O)c2ccc(C(=N)N(C)C)cc2)c(C(=O)Nc2ccc(Cl)cn2)c1	3.79 µM (active)	inactive	inactive	inactive					
Cn1cc(-c2ccc(S(=O)(=O)n3ccc(/C=C/C(=O)Nc4ccccc4N)c3)cc2)cn1	0.849 µM (active)	649 nM (active) and 934 nM (active)	649 nM (active) and 833 nM (active)	inactive					
CCN(CC)C(=O)c1ccc(Nc2nc(OCC3CCCCC3)c3[nH]cnc3n2)cc1	10.7 µM (active)	3.65 µM (active)	1.83 µM (active)		-18.1	30.4 µM (active)	-75.3	-18.4	
CCCNCCc1ccc(NS(=O)(=O)c2ccc(OC(F)(F)F)cc2)cc1	8.49 µM (active)		14.5 µM (active)						
COc1ccc(NC(=O)c2ccc(-c3ccc(C(=N)N)cc3C)cc2)cc1N1CCN(C)CC1	inactive	inactive			-5.44		-3.54	-6.51	2.76%
Cc1cccc(CC(=O)N2CCc3c2ccc(-c2cn(C)c4ncnc(N)c24)c3F)n1	10.7 µM (active)		16.4 µM (active)						
COc1ccc(N(C(=O)Nc2c(C)cccc2C)c2cc(Nc3ccc(N4CCN(C)CC4)cc3)ncn2)c(OC)c1	13.5 µM (active)	10.3 µM (active)			-5.96		-36.9	-7.92	0%
CCOc1ccc(-n2c([C@@H](C)N(Cc3cccnc3)C(=O)Cc3ccc(OC(F)(F)F)cc3)nc3ncccc3c2=O)cc1	0.952 µM (active)		18.3 µM (active)						
Cc1c(OCc2cccc(-c3ccc(C(=O)O)cc3)c2)cc2c(c1C)C(=O)C(C1CCCC1)C2 (centres undefined)	19 µM (active)	inactive	inactive		-4.94		-40.4	-6.25	-6.27%
C=CC(=O)Nc1ccc2ncnc(Nc3cccc(Br)c3)c2c1	3.38 µM (active)	4.68 µM (active)	4.17 µM (active)		-59.2	19.2 µM (active)	-38.9	-49.9	
Nc1ncnc2c1c(-c1ccc(Oc3ccccc3)cc1)nn2[C@@H]1CCCNC1	inactive	1.63 µM (active)	2.3 µM (active)		-13.8		-54	-19	-5.27%
CCOC(=O)c1cnc2ccc(-c3cncc(NS(=O)(=O)c4ccccc4)c3)cn12	0.134 µM (active)	0.29 µM (active)	0.258 µM (active)		-38.9	42.9 µM (active)	-25.7	-35.9	
Cc1onc(-c2ccccc2)c1C(=O)N1CCN(c2ccc([N+](=O)[O-])cc2Cl)CC1	9.52 µM (active)	inactive	inactive	inactive					
NC(=O)c1cccc2[nH]c(-c3ccc(C4CCCN4)cc3F)nc12 (centres undefined)	10.7 µM (active)		18.3 µM (active)						
Cc1cc(N2CCOCC2)ccc1Nc1nc(NC2CCCCC2)c2[nH]cnc2n1	13.5 µM (active)	1.29 µM (active)	8.33 µM (active)		-13.2		-20.9	-9.51	-8.72%
CC[C@@H](Nc1c(Nc2cccc(C(=O)N(C)C)c2O)c(=O)c1=O)c1cc(C(C)C)co1	5.35 µM (active)		16.3 µM (active)						
COc1ccccc1OCCNCC(O)CCOc1cccc2[nH]c3ccccc3c12 (centres undefined)	0.301 µM (active)	18.3 µM (active)	14.5 µM (active)		-5.33		-4.12	-93.1	2.56%
Cc1cc(NC(=O)NCCN2CCC(O)(Cc3ccccc3)CC2)c2ccccc2n1	inactive	inactive	inactive		-2.12		2.4	0.991	0%
CC(C)c1ccc(NC(=O)c2cccs2)c(-c2nc3ccccc3[nH]c2=O)c1	10.7 µM (active)		16.3 µM (active)						
O=C(NCCCNc1nc(Nc2cccc(CN3CCOCC3)c2)ncc1C1CC1)C1CCC1	8.49 µM (active)	2.63 µM (active)	1.18 µM (active)		-3.13		-11.4	-23.2	0%
COC1CCN(C(=O)c2cc(Cc3n[nH]c(=O)c4ccccc34)ccc2F)CC1	23.9 µM (active)	13.2 µM (active)	8.33 µM (active)	inactive					
CN1CCN(Cc2ccc(NC(=O)Cc3ccc(Oc4cc(NC(=O)C5CC5)ncn4)cc3)cc2C(F)(F)F)CC1	19 µM (active)	0.649 µM (active)	0.817 µM (active)		-8.91		-29.5	-13.7	0.726%
Cc1cc(C)c(-n2cc(C)c3c(Cl)nc(C)nc32)c(C)c1	10.7 µM (active)		inactive						
CC[C@H]1CN(c2nc(N)c(C(N)=O)nc2Cl)CCN1C1CCN(Cc2ccc(Cl)cc2)CC1	7.56 µM (active)	inactive	inactive		-6.83		-61.1	-5.17	-2.17% [at 29.8 µM]
